Most compounds without a hit are left out; they make up all but 21% or so of the library.
ELG1 DNA repair – blocks ELG1-dependent DNA repair in HEK293T cells. HEK293T ELG1-luciferase reporter, luminescence, 16 h; DNA damage induced by 5-fluorouridine. Potency, µM (highest dose often 46.1 µM), usual class: inhibitors. actives 2.3% (n = 330,000). AID 504467; note: nearly all actives have a fitted effect of over 55% in size
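DMSO vehicle served as the neutral condition. Each well held 2,000 cells given 5-fluorouridine plus compound; after 16 hr at 37 °C/5% CO2, ONE-Glo was added and luciferase measured 30 min later.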
TDP1 cell CPT – DT40-hTDP1 cell growth loss with CPT. chicken DT40 Tdp1-/-;hTDP1 cells + 20 nM CPT, ATP luminescence, 48 h. Potency, µM (highest dose often 46.2 µM), usual class: inhibitors. actives 12% (n = 420,000). AID 686979; note: nearly all actives have a fitted effect of over 55% in size
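Cell growth measured by CellTiter-Glo luminescence after a minimum 48 h, 37 C compound exposure with 20 nM CPT in Tdp1-knockout DT40 cells stably expressing hTDP1, seeded 400/well; qHTS titration format.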
RORgamma inh – blocks mouse ROR gamma transcriptional activity; Potency, µM (titrated, usually from 53.6 µM), actives largely listed as inhibitors; Drosophila S2 Gal4-RORgamma UAS-luciferase reporter, 20 h; P51450; actives 5.4% (n = 310,000); note: nearly all actives have a fitted effect of over 60% in size
Target sequence (P51450 whole entry, looked up, the tested form may be a part): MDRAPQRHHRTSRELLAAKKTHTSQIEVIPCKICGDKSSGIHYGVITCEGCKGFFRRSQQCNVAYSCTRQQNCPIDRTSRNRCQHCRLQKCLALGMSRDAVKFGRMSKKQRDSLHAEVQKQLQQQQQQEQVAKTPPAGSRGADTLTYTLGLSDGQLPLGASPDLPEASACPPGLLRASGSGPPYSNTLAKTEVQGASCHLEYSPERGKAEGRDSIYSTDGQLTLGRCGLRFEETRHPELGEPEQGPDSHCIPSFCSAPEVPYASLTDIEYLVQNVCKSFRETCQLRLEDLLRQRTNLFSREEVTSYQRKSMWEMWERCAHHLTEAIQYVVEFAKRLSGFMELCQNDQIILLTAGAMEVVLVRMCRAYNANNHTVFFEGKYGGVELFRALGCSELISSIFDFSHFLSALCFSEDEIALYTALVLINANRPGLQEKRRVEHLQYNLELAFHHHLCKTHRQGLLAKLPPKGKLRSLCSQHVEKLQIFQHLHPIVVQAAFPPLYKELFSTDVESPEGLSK
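Using a luciferase readout, inhibitors were identified by reduced reporter activity in Drosophila cells coexpressing a copper-inducible Gal4–ROR gamma fusion and UAS-driven Photinus luciferase, incubated 20 hr after 700 uM copper sulfate.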
IL1B secr inh – blocks inflammasome-driven IL-1 beta release; activity change, % at 57.5 µM; actives 4.7% (n = 360,000); THP-1 LPS/ATP IL-1B secretion, AlphaLISA, 16 h; stronger effect = lower value; in the data active = activity change below about -50%; inconclusive = mostly about -30% to -49%
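Secreted IL-1B measured by AlphaLISA bead assay after 16 h compound exposure of THP-1 cells; compounds (final up to 57.5 uM) added 1 h before LPS (250 ng/mL) and ATP (1.25 mM) stimulation; lower signal means less secretion.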
Gal4-VP16 FLuc – Gal4-VP16 reporter inhibition counter-screen; Drosophila S2 Gal4-VP16 UAS-luciferase, luminescence, 20 h; Potency, µM (series often up to 53.6 µM), most hits filed as inhibitors; actives 3.5% (n = 310,000);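 note: Gal4-VP16 expression switched on by copper sulfate through the metallothionein promoter; nearly all actives have a fitted effect of over 50% in size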
TDP1 cell noCPT – qHTS for Inhibitors of human tyrosyl-DNA phosphodiesterase 1 (TDP1): qHTS in cells in absence of CPT; DT40 Tdp1-/- hTDP1 cells, no CPT, ATP luminescence, 48 h; Potency, µM (titrated, usually from 46.2 µM), hits mostly inhibitors; actives 15% (n = 420,000); AID 686978, 2013; note: nearly all actives have a fitted effect of over 55% in size
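Growth of hTDP1-complemented DT40 Tdp1-knockout cells is measured by ATP luminescence after at least 48 hr compound exposure at 37 °C, with DMSO substituting for the 20 nM CPT used in the parallel screen.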
Numbers stand for hits; . = inactive; ? = inconclusive; / = no result given; [ ] = another dose, or the depositor's remark. Unless noted, calls come from the whole dose curve; as a rule, active = well fitted curve in the direction sought with a large enough effect; inconclusive = small, poorly fitted or top-dose-only effect, or another doubt; inactive = no such curve, though single readings can be large; an effect the other way counts as inactive or inconclusive.

SMILES	ELG1 DNA repair	TDP1 cell CPT	RORgamma inh	IL1B secr inh	Gal4-VP16 FLuc	TDP1 cell noCPT
CC1CCN(c2ccc3c(c2)S(=O)(=O)c2cccc(C(=O)NC4CC4)c2C3=O)CC1	?	?	/	.	/	?
COC(=O)/C=C1\OCc2cc(OCc3ccccc3)ccc21	/	?	/	.	/	?
O=C(Nc1ccncc1)c1sc2ccccc2c1Cl	.	?	.	-55.4	.[10 µM]	18.4µM
C[n+]1nc(Nc2cccc(F)c2)sc1-c1ccc(C(=O)O)cc1	.	/	.	/	.	/
S=C(Nc1ccc(Cl)cc1)NC1CC2CCCC(C1)N2C1CCCC1 (stereo unspecified)	.	?	.	.	.	?
Cn1c(C(=O)NCCCN2CCCCCC2)cc2c(=O)n(C)c3ccccc3c21	?	18.4µM	.	.	.	?
O=C(Nc1cccc(Cl)c1Cl)c1ccncc1	.	.	.	-51	.	.
COC(=O)c1ccc(NC(=O)c2ccccc2N(C)S(=O)(=O)c2ccccc2)cc1	.	?	.	.	.	21µM
COC(=O)Nc1ccc(S(=O)(=O)NC2CCCCC2)cc1	.	.	?	.	.	.
Cc1cc(=O)n2c(C(=O)Nc3ccc(C(=O)OC(C)C)cc3)c(C(=O)Nc3ccccc3)sc2n1	.	?	.	.	.	15µM
O=C(COc1ccccc1)Nc1cc(Cl)ccc1Cl	?	?	.	.	.	.
Cc1cccc(NS(=O)(=O)c2ccc3[nH]c(=O)[nH]c3c2)c1C	.	.	.	.	.	?
CCOC(=O)c1sc(NC(=O)Nc2ccccc2Cl)cc1C	?	23µM	?	.	?	15µM
COc1cc(C)ccc1OCCCCNCc1ccccc1	.	.	.	.	.	?
CCOc1ccc(C(NC(=O)CC)c2c(O)ccc3ccccc23)cc1 (stereo unspecified)	.	.	.	.	.	?
CC1(C)N=C(SCC(=O)Nc2ccc(Cl)cc2)C(c2ccccc2)=N1	?	?	.	-87	.	?
CO/N=C(/C)CCC(=O)OC[C@@H]1O[C@H](C#Cc2ccccc2)C=C[C@@H]1Oc1ccc(C)cc1	/	/	.[10 µM]	/	.[10 µM]	/
COc1ccc(S(=O)(=O)N2CCCCC2)cc1NC(=O)Cc1c[nH]c2ccccc12	.	?	?	.	.	15µM
Cc1ccccc1C1=C/C(=C(\SS/C(C(=O)c2ccc(OCC(=O)O)c(Cl)c2Cl)=C2\C=C(c3ccccc3C)SS2)C(=O)c2ccc(OCC(=O)O)c(Cl)c2Cl)SS1	/	.	/	?	/	.
COc1ccc(NC(=O)C2CCCN2S(=O)(=O)c2ccc(C)cc2)cc1 (stereo unspecified)	.	.	?	.	.	.
Cc1ccccc1NC(=O)C1CCN(C(=O)c2cnn(-c3ccccc3)c2-n2cccc2)CC1	/	?	/	/	/	16µM
CCn1c(Nc2ccccc2Cl)nc2ccccc21	.	.	.	.	.	.
CC(=O)Nc1cccc(-c2ccnc3c2CC(C(=O)Nc2cccc(OC(F)(F)F)c2)O3)c1 (stereo unspecified)	/	?	/	.	/	18.4µM
C/C(=N\NC(N)=S)C1C2C3CC4C5CC(C42)C1C53 (stereo unspecified)	?	?	1.12µM	.	?	10.3µM
CCn1c(CNc2ccc(C)cc2C)nnc1SCC(=O)N1CCCc2ccccc21	?	10.3µM	.	.	.	?
SMILES	ELG1 DNA repair	TDP1 cell CPT	RORgamma inh	IL1B secr inh	Gal4-VP16 FLuc	TDP1 cell noCPT
CCOc1ccc(OCC(=O)N2CCOCC2)cc1	.	.	.	.	?	.
COc1ccc(C)cc1S(=O)(=O)N1CCCC(N2CCOCC2)C1 (stereo unspecified)	.	.	.	.	.	.
Cc1ccc([C@H]2N[C@]3(CCCN(Cc4cccn4C)C3=O)[C@H]3C(=O)N(C)C(=O)[C@@H]23)cc1	/	?	/	.	/	?
CCc1cccc(C)c1NC(=O)C1CCN(c2nn3c(=O)cc(C)nc3s2)CC1	.	?	.	.	.	.
O=C(C#Cc1ccccc1)Nc1ccccc1F	?	20.6µM	?	-93.3	?	18.4µM
Cc1ccccc1-n1c(SC(C)C(=O)NCC2CCCO2)nnc1-c1ccncc1 (stereo unspecified)	/	.	/	.	/	.
Cc1ccc(S(=O)(=O)N2C[C@H]3N(C(=O)OC(C)C)N(C(=O)OC(C)C)C[C@H](OC(=O)NCC4CCCCC4)[C@@]3(O)C2)cc1	/	21µM	/	.	/	26µM
CCOc1ccc(-c2cc(CCCC(=O)NCc3ccco3)no2)cc1	?	?	0.112µM	.	?	20.6µM
O=C(Nc1cccc(F)c1)C1CCN(C(=O)c2ccc(Br)cc2)CC1	.	?	.	.	.	?
CC1=C/C(=N\NC(=O)c2cccs2)CC(C)(C)C1	.	?	6.3µM	.	11µM	.
N=c1c(C(=O)NCc2ccco2)cc2c(=O)n3ccccc3nc2n1Cc1ccccc1	?	?	.	.	.	?

Screening results: PubChem, National Center for Advancing Translational Sciences (NCATS)
